Data reported in PubChem BioAssay (NCI).
The panel holds about 79,000 compounds, 15% with a hit somewhere; the sample as a whole holds those more often. No stated cut-off is given here; in the data, active means growth inhibition above about 70%; inactive means the rest.

Legend:
[1] = NCI Yeast Anticancer Drug Screen. Data for the rad50 strain (AID 155);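 further: 0% = growth of vehicle-only cultures of the same strain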; conditions: S. cerevisiae rad50 strain growth inhibition; at 50.0 µM; active compounds read high
How it was run: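 DNA repair mutant yeast, compound exposure, growth read-out; inhibition is taken relative to vehicle.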

[2] = NCI Yeast Anticancer Drug Screen. Data for the mec2-1 strain (AID 157); conditions: S. cerevisiae mec2-1 strain, at 50.0 µM, active compounds read high
How it was run: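 mec2-1 yeast strain, carrying an alteration in DNA damage repair or cell cycle control, was exposed to compounds; growth inhibition was measured relative to vehicle-treated controls.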

[3] = NCI Yeast Anticancer Drug Screen. Data for the mlh1 rad18 strain (AID 175); conditions: S. cerevisiae mlh1 rad18 strain growth inhibition; at 50.0 µM; active compounds read high
How it was run: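 Growth inhibition of the yeast strain was measured after compound exposure and expressed relative to vehicle-treated controls. The strain carries defined defects in DNA damage repair.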

Measured: growth inhibition

Cc1ccc2c(c1)=N/C(=N\c1nc(O)c(O)[nH]1)N=2
inactive: [1] 7.4% | [2] -15.3% | [3] -4.55%

Cc1ccc(S(=O)(=O)NCN2C(=O)c3ccccc3C2=O)cc1
inactive: [1] -3.75% | [2] -3.85% | [3] 1.55%

NC(=O)C(=O)N/N=C/c1ccc2c(c1)CCC2
inactive: [1] -2.45% | [2] -10.9% | [3] 8.3%

O=C1OC(c2ccc(Cl)cc2)=N/C1=C\c1ccccc1
inactive: [1] -4.85% | [2] -5.5% | [3] -6.65%

O=S(=O)(O)c1ccc(-c2ccccc2)cc1
inactive: [1] -0.4% | [2] -16.1% | [3] -5.4%

Cn1/c(=N/Sc2nnnn2-c2ccccc2)sc2ccccc21
inactive: [1] 13.6% | [2] -13.9% | [3] 29.9%

O=C(O)/C=C/C(=O)Nc1cc(Cl)ccc1Cl
inactive: [1] 9.6% | [2] 12.1% | [3] 24.6%

CS(=O)(=O)c1ccc(NN)c(S(C)(=O)=O)c1
inactive: [1] -9.4% | [2] -10.3% | [3] 11.8%

CCOc1ccc(NC(=S)NC2CCCCCCCCCCC2)cc1
inactive: [1] 15.7% | [2] 10.1% | [3] 32.9%

CCOC(=O)CN1C(=O)C(=O)c2ccccc21
inactive: [1] 18.9% | [2] 5.3% | [3] 24.4%

N#CCC(=O)OCCCCOC(=O)CC#N
inactive: [1] -8.3% | [2] -22.3% | [3] 15.4%

N#C/C(=C1C=C(Br)/C(=N\O)C=C\1Cl)c1ccc(Cl)cc1
inactive: [1] 30.9% | [2] 4.55% | [3] 27.7%

C#Cc1c(-c2c[nH]c3ccccc23)ccc[n+]1C
inactive: [1] -12.5% | [2] -36.1% | [3] -24.4%

Fc1ccccc1Nc1n[nH]c(=S)s1
inactive: [1] 55.9% | [2] 56.7% | [3] 38.8%

CCN(CC)C(C(=O)Nc1ccccc1)C(=O)Nc1ccccc1
inactive: [1] 3.7% | [2] 2.8% | [3] -4.9%

O=C(O)c1ccc(NCn2c(=S)[nH]c3ccccc32)cc1O
inactive: [1] -7.6% | [2] -42.5% | [3] -16.2%

Cc1cccc(NNC(=S)Nc2ccccc2)c1
inactive: [1] 18.1% | [2] -14.8% | [3] 5.05%

O=C(N/N=C/c1ccc2c(c1)CCC2)c1cc2ccccc2cc1O
inactive: [1] 2.55% | [2] -8.15% | [3] 7.2%

COc1cc(/C=N/NC(=O)c2ccncc2)cc(OC)c1OC
inactive: [1] -14.2% | [2] -48.5% | [3] -16.5%

CC1(c2ccc3ccccc3c2)CCC(=O)O1 (stereo not drawn)
inactive: [1] -2.75% | [2] -30% | [3] -4.8%

O=C1OC(c2ccccc2)=N/C1=C/c1cccs1
inactive: [1] 6.85% | [2] -23.1% | [3] -24.8%

CCn1c2[n+](c3ccccc31)CCC2
inactive: [1] -28.6% | [2] -35.2% | [3] 3.65%

CCOC(=O)c1c(N)sc2c1CCN(Cc1ccccc1)C2
inactive: [1] 39.4% | [2] 17.8% | [3] 21.9%

CN(c1ccccc1Cl)S(C)(=O)=O
inactive: [1] -4.2% | [2] -42.6% | [3] -0.25%

CC1=NOC(=O)C1C(C)(C)C1C(=O)ON=C1C (stereo not drawn)
inactive: [1] 8.25% | [2] -0.7% | [3] -18.4%

O=CNC(Cc1ccc(O)cc1)C(=O)O (stereo not drawn)
inactive: [1] 4.1% | [2] -30.4% | [3] -8.4%

CCOC(=O)C(=Cc1c[nH]c2ccc(Br)cc12)C(=O)OCC
inactive: [1] -17.5% | [2] -22.9% | [3] -5.15%

O=C(O)COC1CC(=O)N2c3ccccc3C34CCN5C(=O)C(=O)C(CC53)C1C24 (stereo not drawn)
inactive: [1] -1.7% | [2] -24.9% | [3] -9.5%

O=C(O)CSCc1nc2ccccc2[nH]1
inactive: [1] -10.8% | [2] -15.7% | [3] 41.8%

Cc1ccc(-c2nc3cc(Cl)ccc3c(=O)o2)cc1
inactive: [1] 14.6% | [2] -11.3% | [3] 6.3%

CCCN(CCC)CCC(=O)OCC
inactive: [1] -18.2% | [2] -29.2% | [3] -10.9%
